# An excerpt weighted towards active compounds, which were near 6.8% of everything screened.
# Spn PMK inh – blocks S. pneumoniae phosphomevalonate kinase. purified PMK, PK/LDH-coupled NADH absorbance 340 nm. 65,000 tested, 0.49% active. inhibition, % at 10 µM. AID 539;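 active means top-ranked compounds by inhibition in the single 10 µM screen, taking a fixed number of the strongest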;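 further: 0% = full reaction with DMSO carrier and 100% = background rate without enzyme reaction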
# Autofluor 339 – intrinsic fluorescence of library compounds, ex339/em460 – biochemical, MLSMR library, data from DPM-DC assay, artefact control, profiling panel; compound autofluorescence, ex339/em460 nm, NADH buffer; hits give high values; 1 = no-compound wells, NADH background; fluorescence fold increase at 10 µM; 65,000 tested, 5.5% active;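 active means at 10 µM, mean starting fluorescence two-fold or more over control wells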;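 further: signal is the first read of a kinetic run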
# A340 absorber – absorbance at 340 nm; compound absorbance at 340 nm, fold over control; fold change at 10 µM; 65,000 tested, under 10 active;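 active means at 10 µM dose, initial 340 nm absorbance at least 2 fold that of control wells; inactive means change under 2 fold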;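 further: initial absorbance extrapolated from kinetic A340 decline of NADH oxidation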
# NADH coupling – blocks coupling enzymes of NAD/NADH assays | IC50, µM (highest dose often 10 µM), for the others: at the top dose inhibition | coupled PK/LDH NADH assays, four targets | AID 774 | 65,000 tested, 0.02% active;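 active means single-dose screening hits from any of four coupled enzyme assays that gave an IC50 when retested across doses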;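 further: the DPM-DC format reads NADH fluorescence rather than 340 nm absorbance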
# Spn MK inh – S. pneumoniae mevalonate kinase inhibition; purified MK, PK/LDH-coupled NADH absorbance 340 nm; 65,000 tested, 0.48% active; inhibition, % at 10 µM;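 active means ranked among the strongest by inhibition in the single 10 µM screen, a fixed top-ranked set picked for dose follow-up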
# DPM-DC inhibit – S. pneumoniae DPM-DC inhibition. purified DPM-DC, PK/LDH coupled NADH fluorescence. calls only at 10 µM. 65,000 tested, 0.49% active. AID 556;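 active means the 320 compounds with the highest percent inhibition in the single-dose primary screen, excluding strongly autofluorescent ones, cut at about 32% in these data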;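 further: kinetic rate of NADH fluorescence loss reporting ADP formed by the decarboxylase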
# * hit, by the source's call; i = inactive; nt = no result given; + = active, no number.
SMILES,Spn PMK inh,Autofluor 339,A340 absorber,NADH coupling,Spn MK inh,DPM-DC inhibit
CCOC(=O)N1CCN(C(=O)C2CCCN(S(C)(=O)=O)C2)CC1 (stereo not drawn),23.0,1.03,1.01,8.0%,0.0,i
COc1c(F)c(F)c(C(=O)Nc2ccc(NC(=O)c3ccco3)cc2)c(F)c1F,12.0,1.24,1.08,10.0%,10.0,i
COc1ccccc1NC(=O)C1=C(C)NC2=C(C(=O)CCC2)C1c1ccc2c(c1)OCO2 (stereo not drawn),7.0,2.48*,1.07,13.0%,0.0,+
CC1(C)Cc2nc(NCCCO)c(C#N)cc2CO1,4.0,2.38*,1.05,2.0%,0.0,nt
CCC(C)NC(=O)c1ccccc1C(=O)NC(C)CC (stereo not drawn),0.0,1.05,1.08,2.0%,5.0,i
COc1ccc(-c2csc(N3CCN(C(=O)c4ccco4)CC3)n2)cc1,0.0,1.06,1.04,1.0%,2.0,i
CC1(C)CC(=O)c2c(-c3cccs3)n[nH]c2C1,25.0,1.73,1.02,17.0%,1.0,i
COc1cc(-c2nnc(-c3ccncc3)o2)ccc1OCc1ccccc1,11.0,2.44*,1.05,9.0%,15.0,i
CCOC(=O)CC(=O)CSc1nnc2c(n1)[nH]c1ccccc12,34.0*,1,1.19,11.0%,0.0,i
Cc1ccccc1Cn1ccc(NC(=O)c2cc3nc(-c4ccco4)cc(C(F)(F)F)n3n2)n1,12.0,3.83*,1.1,8.0%,4.0,nt
CC(OC(=O)c1cccc(NS(C)(=O)=O)c1)C(=O)Nc1ccc(N2CCOCC2)cc1 (stereo not drawn),9.0,1.03,0.98,3.0%,3.0,i
COc1cccc(CN(Cc2cccnc2)S(=O)(=O)c2ccc(-n3cnnn3)c(C)c2)c1OC,12.0,1.11,0.97,6.0%,7.0,i
CC1(C)CC(=O)C(C(C2=C(O)CC(C)(C)CC2=O)c2cccc(O)c2)C(=O)C1 (stereo not drawn),29.0*,1.09,1.05,10.0%,0.0,i
COC(=O)c1cnn2c(C)c(Cc3cccc(F)c3)c(C)nc12,11.0,2.1*,1.1,8.0%,4.0,nt
Cc1[nH]c(=O)[nH]c(=O)c1S(=O)(=O)N1CCCC1,0.0,1.07,1.01,3.0%,10.0,i
CCOC(=O)C1CCN(Cc2ccc(OC)c(C)c2OC)CC1,16.0,1,0.98,9.0%,48.0*,i
Cn1c(=O)c2nc(-c3ccc(Cl)cc3Cl)oc2c2ccccc21,1.0,2.04*,1.1,4.0%,6.0,nt
CCCCn1c2nc3ccccc3nc2c2c(=O)n(CC(C)C)cnc21,24.0,1.71,0.99,18.0%,12.0,nt
CCCCOc1ncnc2c1[nH]c1ccccc12,0.0,2.34*,1.06,3.0%,0.0,i
COC(=O)c1[nH]c2ccc(Cl)cc2c1NC(=O)CN1CCc2cc(OC)c(OC)cc2C1,6.0,1.46,1.03,6.0%,8.0,i
CC(=O)Nc1c(-c2ccccc2)nc2ncccn12,0.0,2.16*,1.1,4.0%,7.0,nt
CCN(CC)c1ccc(NC(=O)CC2Oc3ccccc3NC2=O)c(C)c1 (stereo not drawn),1.0,1.05,1.03,2.0%,5.0,i
CCC(C)NC(=O)CCC(=O)Nc1ccc2nc(N3CCOCC3)cc(C)c2c1 (stereo not drawn),8.0,4.96*,1.05,4.0%,0.0,nt
CN(CCc1ccccn1)Cc1ccc(Cl)cc1,0.0,1.15,1.04,20.0%,59.0*,i
CCC(=O)N1CCN(c2cc3c(cc2F)c(=O)c(C(=O)O)cn3CC)CC1,5.0,4.85*,1.08,3.0%,0.0,nt
Brc1ccc(-c2nc3ccccc3s2)s1,8.0,2.23*,1.06,3.0%,0.0,i
Cn1c2ccccc2c2c(C(=O)O)cn(C3CCCC3)c(=O)c21,2.0,2.13*,1.01,6.0%,10.0,nt
CC1(C)CC2CC(C)(CN2C(=O)COC(=O)c2ccc(Cl)cc2N)C1 (stereo not drawn),9.0,4.22*,1.04,9.0%,9.0,nt
CCNc1nc(N)c(C(=O)c2ccc(Cl)s2)s1,5.0,1.13,1.07,6.0%,12.0,i

# Source: PubChem BioAssay (SRMLSC)
